BCR signal inh: inhibitors of chronic active B-cell receptor signaling | AID 493014 | ABC-DLBCL IkBa-CBG/CBR reporter, luminescence ratio, 4 h | Potency, µM (series often up to 46.1 µM), for the others: top-dose activity change, negative = inhibition, hits mostly inhibitors | 340,000 compounds, 0.05% hits; active means well fitted inhibition curve with a large enough effect in the signal ratio, with a control signal flat, not every such curve was filed as active; inconclusive means small, poorly fitted or top-dose-only effect, or effect the other way, or a change in a side signal; the % refers to the signal ratio;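 further: plate controls were basal doxycycline-induced cells for no effect and cells given 10 µM MG132 for full effect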
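TMD8 ABC-DLBCL cells carrying doxycycline-inducible green luciferase fused to IkappaBalpha plus unfused red luciferase were exposed to compounds (up to 46 uM) for 4 hrs at 37C. Activity came from the overlap-corrected green/red luminescence ratio.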
RORg inh: inhibitors of mouse ROR gamma transcriptional activity | P51450 | Drosophila S2 Gal4-RORgamma UAS-luciferase reporter, 20 h | Potency, µM (highest dose often 53.6 µM), without a hit: at the top dose activity change, negative = inhibition, actives largely listed as inhibitors | 310,000 compounds, 5.4% hits; further: on the % scale 0 is the no-effect control and ±100 the full control effect; nearly all actives have a fitted effect of over 60% in size
Target sequence (P51450 whole entry, looked up, the tested form may be a part): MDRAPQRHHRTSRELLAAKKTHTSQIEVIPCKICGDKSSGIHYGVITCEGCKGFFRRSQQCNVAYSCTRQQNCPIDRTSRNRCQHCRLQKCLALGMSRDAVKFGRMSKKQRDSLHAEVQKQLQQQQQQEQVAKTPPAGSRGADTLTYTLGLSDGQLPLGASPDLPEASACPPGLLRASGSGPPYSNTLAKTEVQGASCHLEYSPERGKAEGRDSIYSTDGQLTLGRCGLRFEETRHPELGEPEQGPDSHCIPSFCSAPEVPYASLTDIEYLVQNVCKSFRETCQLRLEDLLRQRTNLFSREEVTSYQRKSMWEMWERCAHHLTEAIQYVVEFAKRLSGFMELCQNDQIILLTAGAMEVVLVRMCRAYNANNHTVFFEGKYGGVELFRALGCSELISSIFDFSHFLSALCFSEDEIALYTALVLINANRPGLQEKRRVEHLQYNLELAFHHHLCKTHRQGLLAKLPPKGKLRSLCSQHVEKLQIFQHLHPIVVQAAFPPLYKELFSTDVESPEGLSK
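Schneider cells (Drosophila), stable Gal4 DBD–ROR gamma + UAS-luc; 1 hr cmpd preincubation; Cu2+ induction 700 uM final; 20 hr ambient; luminescence.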
uPA surface inh: blocks generation of uPA at the cell surface; cell surface uPA generation assay, qHTS; Potency, µM (series often up to 38.3 µM), for inactives: at the top dose activity change, negative = inhibition, most hits filed as inhibitors; 330,000 compounds, 0.31% hits; active means well fitted inhibition curve with a large enough effect; inconclusive means small, poorly fitted or top-dose-only effect; inactive means no such curve, though single readings can be large or run the other way; tested in mouse RAW 264.7 cells; further: on the % scale 0 is the no-effect control and ±100 the full control effect; nearly all actives have a fitted effect of over 55% in size
VP16 counter: Gal4-VP16 reporter inhibition counter-screen | Drosophila S2 Gal4-VP16 UAS-luciferase, luminescence, 20 h | Potency, µM (series often up to 53.6 µM), for the others: at the highest dose activity, negative = inhibition, actives largely listed as inhibitors | 310,000 compounds, 3.5% hits | AID 2546;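 further: Gal4-VP16 expression switched on by copper sulfate through the metallothionein promoter; on the % scale 0 is the no-effect control and ±100 the full control effect; nearly all actives have a fitted effect of over 50% in size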
Mito fusion act: inhibitors of mitochondrial division or activators of mitochondrial fusion. S. cerevisiae fusion-defective mutant growth rescue, CellTiterGlo 48 h. Potency, µM (doses to about 46.1 µM), for the others: at the top dose growth rescue (activation), hits mostly activators. 320,000 compounds, 0.23% hits. AID 485298; further: % of control where 0% means no effect; nearly all actives have a fitted effect of over 45% in size
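Temperature-sensitive fusion-defective S. cerevisiae (e.g. fzo1-1, mgm1-5) were grown with compound in YPEG medium (3% ethanol, 3% glycerol) for 48 hours at 37C. Growth rescue was measured as viability by CellTiterGlo luminescence after 10 minutes at ambient.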
a7 integrin act: integrin-mediated muscular dystrophy alleviation activation; alpha7betagal myoblasts, beta-gal FDG fluorescence, 48 h; Potency, µM (doses to about 38.3 µM), for the others: at the top dose activation, hits mostly activators; 350,000 compounds, 0.064% hits; AID 624291;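 further: 100% = response of the positive control SU9516; nearly all actives have a fitted effect of over 60% in size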
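alpha7betagal+/- myoblasts (passage 13, 250/well) treated 48 h at 37C with compounds at 1:260 dilution of DMSO stock. Lysed, then beta-galactosidase activity read as FDG fluorescence (ex 480/em 540) after 30 min, with pre-read for autofluorescence.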
Numbers without * were called inactive; ? = inconclusive; . = not tested or not shown. This is a sample that favours compounds with a hit; in the whole collection about 5.5% have one here. Unless noted, the call rests on the fitted dose curve; in most records, active means well fitted curve in the direction sought with a large enough effect; inconclusive means small, poorly fitted or top-dose-only effect, or another doubt; inactive means no such curve, though single readings can be large; an effect the other way counts as inactive or inconclusive. Potency means the concentration at half of the fitted maximal effect.

SMILES	BCR signal inh	RORg inh	uPA surface inh	VP16 counter	Mito fusion act	a7 integrin act
CCOc1ccccc1OCC(=O)Nc1nc2ccccc2[nH]1	?	5.6µM*	1%	?	3%	-31%
Cn1c(=N)n(CC(=O)c2ccc(F)cc2)c2ccccc21	?	8.9µM*	-18%	11µM*	-13%	9%
Cc1ccc(-c2cccc(NC(=O)C3C(C(=O)O)[C@@H]4C=C[C@H]3C4)c2)o1 (stereo not given in full)	3%	35%	5%	-1%	-3%	-14%
COc1ccc(OC)c(NC(=O)NC2CCCCCCC2)c1	0%	-10%	-23%	-12%	-3%	-33%
CCN(CC)C(=S)Nc1ccc(Cl)c(Cl)c1	?	18µM*	-4%	?	11%	-19%
O=C(NCC(c1cccs1)N1CCOCC1)C1CCN(S(=O)(=O)c2cccc(C(F)(F)F)c2)CC1 (stereo not given)	11%	.	0%	.	1%	-16%
Cc1ccc(Nc2c(-c3ccccn3)nc3cccc(C)n23)cc1	?	4.5µM*	-14%	?	-5%	-51%
COCCN(C(=S)Nc1cc(C)cc(C)c1)C(C)c1cccs1 (stereo not given)	11%	10µM*	-2%	22µM*	-8%	19%
O=C(O)CSc1cc(NS(=O)(=O)c2ccc(Cl)cc2)c2ccccc2c1O	?	-24%	-5%	?	-21%	-3%
COc1cc(/C=N/NC(=O)c2cccc([N+](=O)[O-])c2)cc(OC)c1O	?	-18%	3%	8%	-3%	-1%
O=C(NC(=S)Nc1ncc(Br)cc1Br)c1cncc(Br)c1	.	6.3µM*	.	?	-3%	?
CC(Cc1ccc(O)c(O)c1)(NN)C(=O)O (stereo not given)	.	-10%	.	-17%	.	.
COc1cccc(C(=O)N2CCCC(Nc3ccc(C)c(C)c3)C2)c1 (stereo not given)	0%	27%	1%	-11%	4%	0%
Cc1cc(COc2ccccc2)oc1C(=O)O	?	5µM*	-5%	6.3µM*	-2%	11%
CCOc1ccccc1/C=N/n1c(COc2ccccc2)n[nH]c1=S	-3%	4.5µM*	-3%	?	-10%	-27%
Cc1nc(C(=O)NCC(=O)c2ccccc2)c(C(F)(F)F)o1	3%	1%	2%	1%	1%	11%
Cc1ccccc1NC(=S)NC(C)CCc1ccccc1 (stereo not given)	7%	4.5µM*	-12%	3.5µM*	0%	-1%
CCCCC(=O)N1CCN(c2nc3ccc(OCC)cc3s2)CC1	2%	3%	-6%	-9%	0%	4%
Cc1cccc(/C=N/NC(=O)Cc2ccc(Cl)cc2)c1O	?	1.1µM*	?	1µM*	-9%	-33%
NC(=O)c1c(-c2ccc(Cl)cc2Cl)csc1NC(=O)Cc1ccccc1	13%	?	-14%	7.1µM*	-4%	12%
O=C(COc1ccc(Cl)cc1)NNC(=S)NCc1ccccc1	3%	1.1µM*	-2%	5.6µM*	-14%	15%
Oc1c(Cl)cc(CN2CCOCC2)c2cccnc12	-10%	.	?	.	?	-50%
CCOC(=O)C1CCN(C(=S)NC(=O)c2cccs2)CC1	9%	5.6µM*	-2%	4.5µM*	-23%	-32%
[O-]/C(=C(\C(=S)Nc1ccc(SC(F)F)cc1)[n+]1ccccc1)c1cc(Cl)ccc1Cl	2%	?	-3%	-1%	-4%	16%
CCCc1[nH]n(-c2nc3ccccc3s2)c(=O)c1C=NCCCN(CC)CC	?	20µM*	-7%	-19%	-1%	15%
COc1ccc2c(c1OC)C(=O)N(c1cccc(NC(C)=O)c1)C2	-11%	-34%	-6%	7%	?	25%

Source: PubChem
